The list is not random: actives were taken first. Their share in the collection is about 3.5%.
Mtb UGM inh: M. tuberculosis UGM enzyme inhibitors, primary screen, biochemical, fluorescence polarization, single point | AID 504406, 2011 | 320,000 compounds, 0.06% hits | inhibition, % at 10 µM | purified UGM, fluorescence polarization probe displacement | UDP-galactopyranose mutase (Mycobacterium tuberculosis (strain ATCC 25618 / H37Rv)), …; in the data active = inhibition above about 10%, passing the limit was not always enough
Mtb FBA inh: Mtb FBA enzyme inhibitors, primary screen, biochemical, fluorescence, strain H37Rv. Fructose-bisphosphate aldolase (Mycobacterium tuberculosis (strain ATCC 25618 / H37Rv)), …. purified M. tuberculosis FBA, fluorescence read-out. inhibition, % at 1 µM. 360,000 compounds, 2.3% hits; in the data active = inhibition above about 27%
Rv3671c protease: Rv3671c serine protease inhibitors, primary screen, biochemical, fluorescence polarization, M. tuberculosis H37Rv | P9WHR9 | inhibition, % at 5.96 µM | 320,000 compounds, 0.048% hits | AID 2606, 2010; in the data active = inhibition above about 38%;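 also: extracellular domain of Rv3671c used as enzyme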
Target sequence (P9WHR9 whole entry, looked up, the tested form may be a part): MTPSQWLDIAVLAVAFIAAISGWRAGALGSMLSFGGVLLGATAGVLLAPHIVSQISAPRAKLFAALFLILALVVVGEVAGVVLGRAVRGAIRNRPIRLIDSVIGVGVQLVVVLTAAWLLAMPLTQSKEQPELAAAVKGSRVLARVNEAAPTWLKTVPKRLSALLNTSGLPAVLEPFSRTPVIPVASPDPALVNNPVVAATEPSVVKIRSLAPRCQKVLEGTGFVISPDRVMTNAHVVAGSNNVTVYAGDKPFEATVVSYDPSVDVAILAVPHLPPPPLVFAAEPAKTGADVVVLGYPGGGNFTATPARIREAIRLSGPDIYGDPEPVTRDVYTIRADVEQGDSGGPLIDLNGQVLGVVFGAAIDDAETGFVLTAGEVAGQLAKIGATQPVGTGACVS
GDH-TPI inh: GDH-TPI coupling enzyme inhibitors, primary screen, artefact control for M. tuberculosis FBA inhibitor project, biochemical, absorbance, full deck. GDH-TPI coupled enzyme counterscreen, NADH absorbance. inhibition, % at 4.8 µM. 360,000 compounds, 1.2% hits; in the data active = inhibition above about 30%
Hits are given with their value; . = inactive; / = not tested or not shown; + = active, no number.

SMILES | Mtb UGM inh | Mtb FBA inh | Rv3671c protease | GDH-TPI inh
C=CCNC(=O)/C(=C\C=C\c1ccccc1)NC(=O)c1ccc(OCCCC)cc1 | . | . | . | 35
COc1ccc(/C=C(\NC(=O)/C=C/c2ccco2)C(=O)NCCc2nc3ccccc3[nH]2)cc1 | . | . | . | 37
Cc1c(OC(C)C(=O)NCc2ccccn2)ccc2c3c(c(=O)oc12)CCC3 (stereo unspecified) | . | 30 | . | .
Cc1ccc(S(=O)(=O)N2C(=O)[C@@H]3Cc4ccccc4CN3C2=O)cc1 | / | . | / | .
CCCc1cc(=O)oc2c(C)c(OCC(=O)NCCCN3CCOCC3)ccc12 | . | . | . | .
COc1ccc(NC(=O)/C=C/c2cc(OC)c(OC)c(OC)c2)cn1 | . | . | . | .
O=[N+]([O-])c1cc(/C=N/NC(=S)Nc2ccccc2Cl)ccc1Cl | . | . | . | 33
Cc1cnc(NC(=O)c2sc(Nc3ccccc3)nc2N)o1 | . | . | . | 31
N#C/C(=N\Nc1ccc(Cl)cc1)C(N)=S | . | . | . | .
CCCS(=O)(=O)NC(=O)C1(C)CCCN(C(=O)COCc2ccccc2)C1 (stereo unspecified) | / | . | / | .
CN(C)CCC(=O)N1C/C(=C/c2ccccc2)C(=O)/C(=C\c2ccccc2)C1 | / | . | / | 35
Fc1ccc(-c2ccc(/C=N\n3cnnc3)o2)cc1Cl | . | . | . | 42
N#CCN1CCC/C1=C\[N+](=O)[O-] | . | . | . | 31.8
O=C(Nc1ncc(Cc2cccc(C(F)(F)F)c2)s1)c1ccc(-c2cccc([N+](=O)[O-])c2)o1 | . | . | . | 54
O=C(N/N=C/c1ccc(-c2cccc(C(F)(F)F)c2)o1)c1cccc(F)c1 | . | . | . | 44.0
Fc1ccc(/C=N/Nc2ncnc3nc[nH]c23)cc1F | . | . | . | 42.2
CC1(C)CC(=O)C2=C(C1)Nc1ccccc1NC2c1nc2ccccc2[nH]1 (stereo unspecified) | . | . | . | 32
O=C1NC(Cc2ccccc2)c2nc3ccc(Br)cc3c(=O)n2-c2cc(Cl)ccc21 (stereo unspecified) | . | / | . | /
CCCc1cc(C(F)(F)F)c(C#N)c(=O)[nH]1 | . | 156.0 | . | .
C/C(=C\C(=O)c1ccc(C)cc1)NCc1ccc(F)cc1 | . | . | . | .
CCN(CC)c1ccc(C=Nc2cc(C)ccc2C)c(O)c1 | . | . | . | 38
COCCSc1nc2sc3c(c2c(=O)n1-c1ccccc1)CCN(C)C3 | . | . | . | 31
Cc1cc(=O)[nH]c(N/N=C/c2cccs2)n1 | . | . | . | .
CC(=O)NC12CC3CC(C1)CC(C(=O)NCc1ccc(C)cc1)(C3)C2 | . | . | . | .
COc1ccccc1-c1ccc([C@@H]2C[C@H]3[C@@H](CN2)CON3C)cc1 | / | . | / | .
SMILES | Mtb UGM inh | Mtb FBA inh | Rv3671c protease | GDH-TPI inh
CC(=O)Nc1nc2n(n1)C(c1ccc(Cl)cc1)C=C(C)N2 (stereo unspecified) | . | 119.4 | . | .
COC(=O)c1cc(NS(=O)(=O)c2ccc(C)c3ccccc23)ccc1N1CCOCC1 | . | . | . | .
COc1ccc(NC(=O)C2CCN(S(=O)(=O)c3cccc4nonc34)CC2)cc1 | . | . | . | .
O=[N+]([O-])c1ccc2[nH]c(O)c(N=NC3CCS(=O)(=O)C3)c2c1 (stereo unspecified) | . | . | . | 59
COc1ccc(NC(=O)CN(C)C(=O)c2cccc(S(=O)(=O)N3CCN(c4ccc(F)cc4)CC3)c2)cc1 | / | . | / | .
CC(=O)Nc1ccc(C=NNc2ccc([N+](=O)[O-])cc2S(=O)(=O)Nc2ccccc2C(=O)O)cc1 | . | . | . | .
Oc1c(Br)cc(/C=N/NC(=S)NCc2ccco2)cc1Br | . | . | . | 33
Nc1nc(Nc2ccccc2)sc1C(=O)c1ccccc1 | . | . | . | .
Cc1ccc(SCC(=O)OCC(=O)NCCc2ccccc2)cc1C | . | . | . | .
COc1ccc(OC)c(-n2c(O)c(C=Nc3c(C)n(C)n(-c4ccccc4)c3=O)c(=O)[nH]c2=S)c1 | . | . | . | 32.5
O=C(N/N=C/c1cccc([N+](=O)[O-])c1)c1ccc2nc[nH]c2c1 | . | . | . | .
CN(C)S(=O)(=O)c1ccc2nc(NC(=O)c3cccnc3)sc2c1 | . | . | . | 36
COc1ccccc1/C=C/C(=O)Nc1cccnc1 | . | . | . | 35
CCNc1nc(C)cc(COC)c1C#N | . | 127 | . | .
N#Cc1ccc(/C=N/NC(=S)Nc2ccc(S(=O)(=O)N3CCOCC3)cc2)cc1 | . | . | . | 40
COc1ccccc1N1CCN(C2CCCN(C(=O)CCC(=O)N(C)C)C2)CC1 (stereo unspecified) | 10 | . | . | .
O=C(OCCN1C(=O)c2cccc3c(N4CCOCC4)ccc(c23)C1=O)c1ccccc1Cl | 22.3 | . | . | .
O=c1cccc2n1Cc1cc3ccccc3nc1-2 | . | + | . | 32
Cc1ccc(C(=O)N/N=C\c2ccc[nH]2)cn1 | . | . | . | 47
CCNC(=S)NNC(=O)c1cc(-c2ccc(OCC)cc2)nc2ccccc12 | . | . | . | 37.2
CC1CCN(N=Nc2nc3c([nH]2)c(=O)n(C)c(=O)n3C)CC1 | / | . | / | 31
Cc1ccc(C(=O)N/N=C\c2ccc3c(c2)OCO3)cn1 | . | . | . | .
Cc1nc2ccccc2c(N)c1C(=O)/C=C/c1ccccc1 | . | . | . | 37
CC(=O)N1CCCc2cc(S(=O)(=O)Nc3ccccc3C)ccc21 | . | . | . | .
CC(C)(C)c1cc(C(F)(F)F)c(C#N)c(=O)[nH]1 | . | 119.5 | . | .
SMILES | Mtb UGM inh | Mtb FBA inh | Rv3671c protease | GDH-TPI inh
CC1=CC(C2CC(=O)N(c3ccc(C)cc3)C2=O)CC2C(=O)N(c3ccc(C)cc3)C(=O)C12 (stereo unspecified) | . | . | . | .
COCCNC(=O)C1CCCN(C(=O)COCc2ccccc2)CC1 (stereo unspecified) | / | . | / | .
COc1ccc(CCNC(=O)c2cc3c(=O)n4ccccc4nc3n(C3CCCCC3)c2=N)cc1 | . | . | . | .
Cc1ccc(-c2cc(-c3ccc(F)cc3)nc(N)c2C#N)o1 | . | 155 | . | .
CCOc1ccc2c(C)c(C)c(=O)oc2c1OCC | . | . | . | .
COc1ccc(N2CCN(CCCNC(=O)C(=O)c3c[nH]c4ccccc34)CC2)cc1 | . | . | . | .
C#CCOc1c(/C=C\c2nc(O)c([N+](=O)[O-])c(=O)[nH]2)cc(Br)cc1OC | . | . | . | 49.0
Cc1onc(-c2c(F)cccc2Cl)c1C(=O)OCN1C(=O)c2ccccc2C1=O | . | . | . | .
O=C(CCN1C(=O)S/C(=C\c2ccccc2)C1=O)Nc1ccc(O)cc1C(=O)O | . | . | . | 38.0
Nc1nccc(/C=C/c2c(Cl)cccc2Cl)n1 | . | . | . | .
Cc1cccc(NC(=O)CN2C(=O)N/C(=C\c3ccc(N4CCOCC4)cc3)C2=O)c1 | . | . | . | 31
O=C(Cc1ccc(Br)cc1)N/N=C/c1ccc(-c2cccc(C(=O)O)c2)o1 | . | . | . | 62
CC(C)C1N(C(=O)N2CCOCC2)CCN1S(=O)(=O)c1ccccc1 (stereo unspecified) | . | . | . | .
